VP16 counter: VP16 counterscreen qHTS for inhibitors of ROR gamma transcriptional activity | Drosophila S2 Gal4-VP16 UAS-luciferase, luminescence, 20 h | hit rate 3.5% among 310,000 | Potency, µM (series often up to 53.6 µM), usual class: inhibitors;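 note: Gal4-VP16 expression switched on by copper sulfate through the metallothionein promoter; nearly all actives have a fitted effect of over 50% in size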
TDP1 cell CPT: qHTS for Inhibitors of human tyrosyl-DNA phosphodiesterase 1 (TDP1): qHTS in cells in presence of CPT. chicken DT40 Tdp1-/-;hTDP1 cells + 20 nM CPT, ATP luminescence, 48 h. Potency, µM (series often up to 46.2 µM), usual class: inhibitors. AID 686979, 2013. hit rate 12% among 420,000; note: nearly all actives have a fitted effect of over 55% in size
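Cell growth measured by CellTiter-Glo luminescence after a minimum 48 h, 37 C compound exposure with 20 nM CPT in Tdp1-knockout DT40 cells stably expressing hTDP1, seeded 400/well; qHTS titration format.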
LDHA inh: qHTS assay for inhibitors of human lactate dehydrogenase. L-lactate dehydrogenase A chain (Homo sapiens), P00338. purified LDHA, NADH/diaphorase-resazurin fluorescence; hits give low values. activity change, % (values are at about 110 or 230 µM). hit rate 0.15% among 480,000; in the data active = activity change below about -30%; inconclusive = mostly about -25% to -30%
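Human LDH5 (2 nM) was incubated with 0.06 mM NADH and 0.2 mM pyruvate for 5 min at room temperature in Tris pH 7.4. Remaining NADH was coupled through diaphorase/resazurin, and resorufin fluorescence was read at 0 and 20 min.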
RORg inh: qHTS for inhibitors of ROR gamma transcriptional activity. hit rate 5.4% among 310,000. Drosophila S2 Gal4-RORgamma UAS-luciferase reporter, 20 h. AID 2551, 2010. Nuclear receptor ROR-gamma (Mus musculus), P51450. Potency, µM (titrated, usually from 53.6 µM), actives largely listed as inhibitors; note: nearly all actives have a fitted effect of over 60% in size
Target sequence (P51450 whole entry, looked up, the tested form may be a part): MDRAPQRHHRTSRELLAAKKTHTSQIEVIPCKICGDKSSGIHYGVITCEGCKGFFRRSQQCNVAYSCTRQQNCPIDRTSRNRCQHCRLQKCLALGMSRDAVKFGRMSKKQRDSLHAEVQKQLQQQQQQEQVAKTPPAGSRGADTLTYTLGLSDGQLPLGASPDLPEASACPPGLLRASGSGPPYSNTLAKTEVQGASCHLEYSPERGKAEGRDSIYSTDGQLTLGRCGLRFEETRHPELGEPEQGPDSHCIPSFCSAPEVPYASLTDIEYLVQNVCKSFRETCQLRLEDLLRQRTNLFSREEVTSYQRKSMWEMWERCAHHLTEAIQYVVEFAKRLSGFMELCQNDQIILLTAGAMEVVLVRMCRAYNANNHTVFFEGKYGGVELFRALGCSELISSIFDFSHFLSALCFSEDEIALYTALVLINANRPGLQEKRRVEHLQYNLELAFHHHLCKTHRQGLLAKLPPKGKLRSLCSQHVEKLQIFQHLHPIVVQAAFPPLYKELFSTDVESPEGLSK
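In this cell-based reporter format, copper sulfate (700 uM final) drives Gal4–ROR gamma fusion expression from a metallothionein promoter in Drosophila Schneider cells; compounds preincubated 1 hr, reporter read after 20 hr at ambient temperature.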
DT40 TDP1 no CPT: qHTS for Inhibitors of human tyrosyl-DNA phosphodiesterase 1 (TDP1): qHTS in cells in absence of CPT; DT40 Tdp1-/- hTDP1 cells, no CPT, ATP luminescence, 48 h; Potency, µM (top dose mostly 46.2 µM), usual class: inhibitors; hit rate 15% among 420,000; AID 686978, 2013; note: nearly all actives have a fitted effect of over 55% in size
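Growth of hTDP1-complemented DT40 Tdp1-knockout cells is measured by ATP luminescence after at least 48 hr compound exposure at 37 °C, with DMSO substituting for the 20 nM CPT used in the parallel screen.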
IL1B secr inh: qHTS for Inhibitors of Inflammasome Signaling: IL-1-beta AlphaLISA Primary Screen; activity change, % at 57.5 µM; THP-1 LPS/ATP IL-1B secretion, AlphaLISA, 16 h; hits give low values; hit rate 4.7% among 360,000; in the data active = activity change below about -50%; inconclusive = mostly about -30% to -49%
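Secreted IL-1B measured by AlphaLISA bead assay after 16 h compound exposure of THP-1 cells; compounds (final up to 57.5 uM) added 1 h before LPS (250 ng/mL) and ATP (1.25 mM) stimulation; lower signal means less secretion.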
Hits are given with their value; i = inactive; ? = inconclusive; nt = no result shown; [ ] = dose if it differs, or a comment. The list is not random: actives were taken first. Their share in the collection is about 18%. Unless noted, calls come from the whole dose curve; as a rule, active = well fitted curve in the direction sought with a large enough effect; inconclusive = small, poorly fitted or top-dose-only effect, or another doubt; inactive = no such curve, though single readings can be large; an effect the other way counts as inactive or inconclusive.

SMILES	VP16 counter	TDP1 cell CPT	LDHA inh	RORg inh	DT40 TDP1 no CPT	IL1B secr inh
O=C1N/C(=C\c2ccccc2)c2ccccc21	nt	21µM	i	i[0.365 µM]	23µM	i
Cn1nc(C(F)(F)F)c(C#N)c1N1CCN(c2ccccc2)CC1	?	?	i	i	15µM	i
COc1cc(F)ccc1-c1csc(C(C)(NC(C)=O)c2ccccc2)n1 (stereo unspecified)	nt	12µM	i	nt	5.2µM	i
COc1cc(NC(=O)CCn2c(-c3ccccc3)cc(C(C)=O)c2C)cc(OC)c1	nt	?	i	nt	13µM	nt
O=S(Cc1cccc(C(F)(F)F)c1)Cc1ccc(Cl)cc1Cl (stereo unspecified)	nt	nt	i	nt	nt	nt
COc1ccc2c(c1)C=C(CN1CCC(CO)(CCc3ccccc3)CC1)CO2	i	?	i	i	?	-60
Cc1ccc(CNC(=O)C(CC(C)C)N2Cc3ccccc3C2=O)cc1 (stereo unspecified)	nt	?	i	nt	?	nt
O=C(CSc1ncccn1)N1CCN(C(c2ccccc2)c2ccccc2)CC1	i	?	-56	i	?	i
O=C(Cc1cccs1)N(Cc1ccccn1)C1CC1	nt	nt	i	nt	nt	nt
COc1cccc(CN(C)C(=O)c2cc(S(=O)(=O)N3CCCC3)ccc2C)c1OC	nt	?	i	nt	?	i
COc1cc(-c2cc(C)c3cccc(OC)c3n2)cc2c1OCCN(C(=O)CCn1nc(C)cc1C)C2	nt	i[9.04 µM]	nt	nt	18.4µM	nt
COc1ccc(-c2cc(-c3ccccc3O)[nH]n2)cc1OC	?	?	i	7.1µM	18µM	i
COc1ccc(-c2noc(CNC(=O)CCc3c(C)c4ccc(O)cc4oc3=O)n2)cc1	nt	nt	i	nt	nt	nt
COC(=O)c1ccc(CNC(=O)CCl)cc1	nt	nt	i	nt	nt	nt
CC(C)c1ccc(NC(=S)Nc2ccc3[nH]c(=O)[nH]c3c2)cc1	?	i	i	?	i	i
COCCCNCCCCSc1ccc(Cl)cc1	i	i	i	i	?	i
COc1ccc(OC)c(CNc2ncc(-c3cccc([N+](=O)[O-])c3)n2C)c1	i	16.4µM	i	i	?	?
CCc1nnc(NS(=O)(=O)c2ccc(N=Cc3c(C)[nH]n(-c4ccc(C)c(C)c4)c3=O)cc2)s1	i	2.1µM	i	i	8.2µM	i
O=C(NCc1ccncc1)NCC1(c2ccccc2)CC1	nt	nt	i	nt	nt	nt
CCC(=O)Nc1ccc(C2C(=O)c3ccccc3C2=O)cc1	?	16µM	i	?	21µM	i
CCc1nc(C)cc2c1sc1ccccc12	i	i	i	?	?	nt
CCOC(=O)C(C(C)=O)c1c(Br)c(O)c(O)c2c(C(=O)c3ccc(C)cc3)coc12 (stereo unspecified)	15.8µM	2.91µM	i	12.6µM	2.59µM	i
O=c1c2c3c(sc2nc2n1CCCCC2)CCCC3	i	23.1µM	i	i	i	i
Cc1cc2cc(NS(=O)(=O)c3ccc4ccccc4c3)ccc2[nH]1	nt	nt	i	nt	nt	nt
CCOC(=O)COn1c(-c2cccc(Cl)c2)nc2ccc([N+](=O)[O-])cc21	i	i	i	i	i	i
SMILES	VP16 counter	TDP1 cell CPT	LDHA inh	RORg inh	DT40 TDP1 no CPT	IL1B secr inh
O=C(NC12CC3CC(CC(C3)C1)C2)c1cnccn1	i	i	i	i	i	i
O=C(NCCc1ccccc1)c1ccccc1NC(=O)C1CC1	nt	nt	i	nt	nt	nt
Cc1cc(NCCN2CCOCC2)c2ccc3ccccc3c2n1	i	?	i	i	?	-82
Cc1cccc(C)c1OCC(=O)N/N=C/c1cccnc1	i	?	i	i	15µM	i
CS(=O)(=O)N1CCN(C2C3CC4CC(C3)CC2C4)CC1 (stereo unspecified)	i	i	-31.9	i	i	i
Cc1ccc(C(=O)/C=C/c2cc(C)ccc2C)cc1	nt	nt	i	nt	nt	nt
CCc1cccc(NC(=O)c2ncoc2-c2cccc(Cl)c2)c1	nt	nt	i	nt	nt	nt
O=C(Nc1cccc(Br)c1)c1ccc(Cl)c(S(=O)(=O)N2CCOCC2)c1	i	15µM	i	i	18µM	-96
CC(NC(=O)c1cc(-c2ccco2)nc2ccccc12)c1ccccc1 (stereo unspecified)	nt	nt	i	nt	nt	nt
COc1cc(C)ccc1OCc1ccc(C(N)=O)cc1	nt	nt	i	nt	nt	nt
Cc1cccc(-c2ccc([N+](=O)[O-])cc2CN2CCN(c3ncc(Cc4ccccc4)cn3)CC2)c1	nt	5.8µM	i	nt	5.8µM	i
